HepG2 viability = HepG2 cytotoxicity, counter-screen for TGF-b inhibitors; HepG2 CAGA-GFP viability, ATP luminescence, 18 h; Potency, µM (doses to about 46.1 µM), for inactives: top-dose activity change, negative = cytotoxicity, hits mostly cytotoxic; 0.76% of 410,000 active; AID 588856
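CellTiter-Glo luminescence gave cytotoxicity after 18 hours at 37 degrees C. The cells were HepG2 CAGA-GFP in 1% FBS DMEM, stimulated with 500 pg/mL TGF-beta after compound addition. %Activity was normalised to no-cell wells (complete cell-killing) and DMSO (no toxicity), and curves were fitted and classified.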
RORgamma inh = blocks mouse ROR gamma transcriptional activity; P51450; Drosophila S2 Gal4-RORgamma UAS-luciferase reporter, 20 h; Potency, µM (doses to about 53.6 µM), inactives show at the top dose activity change, negative = inhibition, hits mostly inhibitors; 5.4% of 310,000 active; AID 2551; also: % is scaled to controls: 0 for no effect and ±100 for the full control effect; nearly all actives have a fitted effect of over 60% in size
Target sequence (P51450 whole entry, looked up, the tested form may be a part): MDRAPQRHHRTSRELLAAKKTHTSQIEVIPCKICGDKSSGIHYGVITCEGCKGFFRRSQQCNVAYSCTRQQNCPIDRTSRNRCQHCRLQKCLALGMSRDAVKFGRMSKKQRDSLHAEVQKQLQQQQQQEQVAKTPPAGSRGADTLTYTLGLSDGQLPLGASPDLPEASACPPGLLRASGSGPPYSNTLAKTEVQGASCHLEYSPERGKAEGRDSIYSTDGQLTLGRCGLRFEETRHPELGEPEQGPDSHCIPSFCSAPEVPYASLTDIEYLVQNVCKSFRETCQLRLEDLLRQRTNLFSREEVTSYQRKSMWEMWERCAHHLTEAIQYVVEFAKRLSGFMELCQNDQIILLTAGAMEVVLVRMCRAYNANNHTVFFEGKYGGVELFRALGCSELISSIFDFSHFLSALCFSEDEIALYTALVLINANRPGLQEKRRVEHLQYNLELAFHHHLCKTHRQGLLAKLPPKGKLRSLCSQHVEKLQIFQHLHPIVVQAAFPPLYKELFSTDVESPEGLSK
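Schneider cells (Drosophila), stable Gal4 DBD–ROR gamma + UAS-luc; 1 hr cmpd preincubation; Cu2+ induction 700 uM final; 20 hr ambient; luminescence.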
ATXN2 expr inh = inhibitors of ATXN2 expression; AID 1745845; 0.72% of 360,000 active; HEK-293 ATXN2-luciferase reporter, luminescence, 24 h; Potency, µM (titrated, usually from 57 µM), without a hit: at the top dose activity change, negative = inhibition, usual class: inhibitors; also: % is scaled to controls: 0 for no effect and ±100 for the full control effect; nearly all actives have a fitted effect of over 55% in size
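qHTS (up to 57 uM final) was run with 24 h compound exposure of reporter cells at 37 °C. Each well was multiplexed: SteadyGlo luminescence measured ATXN2-luciferase expression after a fluorogenic Gly-Phe-AFC viability readout (25 uM final).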
ATXN viability = viability counter-screen for ATXN expression inhibitors; S2 cells (HEK-293 line with an ATXN2-luciferase reporter) viability, CellTiter-Fluor protease fluorescence, 24 h; Potency, µM (doses to about 56.7 µM), hits mostly cytotoxic; 0.49% of 400,000 active; AID 651635; also: nearly all actives have a fitted effect of over 40% in size
Gal4-VP16 FLuc = counter-screen for ROR gamma inhibitors: Gal4-VP16 reporter. Potency, µM (doses to about 53.6 µM), for the others: at the highest dose activity, negative = inhibition, hits mostly inhibitors. AID 2546. Drosophila S2 Gal4-VP16 UAS-luciferase, luminescence, 20 h. 3.5% of 310,000 active;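 also: Gal4-VP16 expression switched on by copper sulfate through the metallothionein promoter; % is scaled to controls: 0 for no effect and ±100 for the full control effect; nearly all actives have a fitted effect of over 50% in size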
TGFb inhibitor = blocks TGF-b signaling | Potency, µM (series often up to 46.1 µM), without a hit: at the top dose activity, negative = inhibition, most hits filed as inhibitors | HepG2 CAGA-GFP TGF-b/SMAD3 reporter, GFP fluorescence, 18 h; TGF-beta stimulated, 500 pg/mL final | 1.2% of 410,000 active; also: % is scaled to controls: 0 for no effect and ±100 for the full control effect; nearly all actives have a fitted effect of over 65% in size
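Inhibition of TGF-beta-driven CAGA-GFP reporter expression in HEPG2 cells is measured by cellular GFP fluorescence after 18 h stimulation with 500 pg/mL recombinant TGF-beta in 1% FBS medium at 37 degrees C.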
* hit, by the source's call; [ ] = dose if it differs, or a comment. A selection: hits, their analogues and other compounds. The true share with any hit is near 6.3%. Calls follow the shape of the dose curve; as a rule, active = well fitted curve in the direction sought with a large enough effect; inconclusive = small, poorly fitted or top-dose-only effect, or another doubt; inactive = no such curve, though single readings can be large; an effect the other way counts as inactive or inconclusive. Potency is read from the fitted curve at half-maximal effect.

Results for CC(=O)c1ccc(N2CCN(C(=O)c3ccc(Cn4c(=S)[nH]c5ccc(N6CCOCC6)cc5c4=O)cc3)CC2)cc1 ?
HepG2 viability: 19%; RORgamma inh: -8%; ATXN2 expr inh: -4%; Gal4-VP16 FLuc: 25%; TGFb inhibitor: -1%

Results for COc1ccc(C(=O)Nc2nc3ccccc3[nH]2)cc1OC ?
HepG2 viability: -9%; RORgamma inh: 11µM*; ATXN2 expr inh: 37%; ATXN viability: inactive; Gal4-VP16 FLuc: 10µM*; TGFb inhibitor: 9%

What do the screens show for `Cc1cc(NC(=O)C2CCCCC2)n(-c2nc3ccccc3[nH]2)n1`?
HepG2 viability: -43%; RORgamma inh: 1.6µM*; ATXN2 expr inh: -34%; ATXN viability: inconclusive; Gal4-VP16 FLuc: 1.4µM*; TGFb inhibitor: inconclusive

Results for CC(C)(C)c1ccc(OCCCn2ccnc2)cc1 ?
HepG2 viability: -17%; RORgamma inh: -115%; ATXN2 expr inh: -11%; ATXN viability: inactive; Gal4-VP16 FLuc: 25µM*; TGFb inhibitor: -16%

How did S=C(NCc1ccccc1)Nc1ccc(Cl)cc1 do in these assays?
HepG2 viability: -31%; RORgamma inh: 4.5µM*; ATXN2 expr inh: 15%; ATXN viability: inactive; Gal4-VP16 FLuc: inconclusive; TGFb inhibitor: inconclusive

How did CC(=O)c1ccc(NC(=O)c2noc3c2CCC3)cc1 do in these assays?
HepG2 viability: -8%; RORgamma inh: -37%; ATXN2 expr inh: 4µM*; ATXN viability: inactive; Gal4-VP16 FLuc: -27%; TGFb inhibitor: 0%

What do the screens show for `CSCc1nc2scc(-c3ccccc3)c2c(=O)[nH]1`?
HepG2 viability: 1%; RORgamma inh: 23%; ATXN2 expr inh: 8%[11.3 µM]; ATXN viability: inactive; Gal4-VP16 FLuc: 8%; TGFb inhibitor: -13%

What do the screens show for `Cc1ccc(-c2nc3ccccc3[nH]2)cc1NC(=O)COc1ccccc1[N+](=O)[O-]`?
HepG2 viability: -75%; TGFb inhibitor: 11µM*

Results for O=C(c1ccco1)N1CCN(C(=O)c2cnn(-c3ccc(F)cc3)c2-n2cccc2)CC1 ?
HepG2 viability: -21%; ATXN viability: inactive; TGFb inhibitor: -3%

What do the screens show for `CCc1ccccc1-n1c(SCC(=O)Nc2ccc(C)cc2)nc2n[nH]c(C)c2c1=N`?
HepG2 viability: -42%; TGFb inhibitor: 0%

What do the screens show for `CCn1c2ccccc2c2cc(/C=N/NC(=O)c3ccncc3)ccc21`?
HepG2 viability: -34%; RORgamma inh: 8.9µM*; ATXN2 expr inh: inconclusive; ATXN viability: inconclusive; Gal4-VP16 FLuc: inconclusive; TGFb inhibitor: 8.9µM*

How did O=C(N/N=C/c1cccnc1)c1cccc(Cl)c1 do in these assays?
HepG2 viability: -11%; RORgamma inh: 5%; ATXN2 expr inh: 17%; ATXN viability: inactive; Gal4-VP16 FLuc: -14%; TGFb inhibitor: 23%

What do the screens show for `Cc1ccc(-c2cccc(C3CC=CC4C3C(=O)N(Cc3ccccc3)C4c3cc(C)ccc3F)c2)cc1` (centres undefined)?
HepG2 viability: -4%; RORgamma inh: inconclusive; ATXN2 expr inh: 12%; ATXN viability: inactive; Gal4-VP16 FLuc: -1%; TGFb inhibitor: -23%

Results for CCn1cc(C2=NC(C)CO2)c2ccccc21 (centres undefined) ?
HepG2 viability: -24%; RORgamma inh: 10µM*; ATXN2 expr inh: -19%; ATXN viability: inactive; Gal4-VP16 FLuc: -28%; TGFb inhibitor: 2%

Results for CCOC(=O)c1ccc(N2C(=O)c3[nH]nc(-c4ccc(C)cc4)c3C2c2cccc(F)c2)cc1 (centres undefined) ?
HepG2 viability: 11µM*; ATXN2 expr inh: inconclusive; ATXN viability: inconclusive; TGFb inhibitor: inconclusive

Results for COc1cc(/C=N/NC(=O)CC(=O)NC2CCCCC2)ccc1O ?
HepG2 viability: -41%; RORgamma inh: -2%; ATXN2 expr inh: 3%; ATXN viability: inactive; Gal4-VP16 FLuc: -2%; TGFb inhibitor: -7%

High-throughput results from PubChem.
